PubChem BioAssay AID1851 (National Center for Advancing Translational Sciences (NCATS), 2009)
The campaign covered roughly 16,000 compounds. About 5,700 (36%) were called active. Another 24% or so got no clear call; they are omitted. Calls come from the whole dose curve; as a rule, active = well fitted curve in the direction sought with a large enough effect; inconclusive = small, poorly fitted or top-dose-only effect, or effect the other way; inactive = no such curve, though single readings can be large or run the other way. The list shows a part of the results.

molecular target: Cytochrome P450 1A2 (Homo sapiens) (UniProt P05177); experiment: Cytochrome panel assay with activity outcomes; conditions: recombinant CYP, pro-luciferin dealkylation, luminescence, p450-cyp1a2; series mostly up to 57.1 µM; activity, negative = inhibition: at the top concentration
% is set by controls: 0 for no effect and ±100 for the full control effect.

Chain of Cytochrome P450 1A2 (Homo sapiens) (P05177 whole entry, looked up): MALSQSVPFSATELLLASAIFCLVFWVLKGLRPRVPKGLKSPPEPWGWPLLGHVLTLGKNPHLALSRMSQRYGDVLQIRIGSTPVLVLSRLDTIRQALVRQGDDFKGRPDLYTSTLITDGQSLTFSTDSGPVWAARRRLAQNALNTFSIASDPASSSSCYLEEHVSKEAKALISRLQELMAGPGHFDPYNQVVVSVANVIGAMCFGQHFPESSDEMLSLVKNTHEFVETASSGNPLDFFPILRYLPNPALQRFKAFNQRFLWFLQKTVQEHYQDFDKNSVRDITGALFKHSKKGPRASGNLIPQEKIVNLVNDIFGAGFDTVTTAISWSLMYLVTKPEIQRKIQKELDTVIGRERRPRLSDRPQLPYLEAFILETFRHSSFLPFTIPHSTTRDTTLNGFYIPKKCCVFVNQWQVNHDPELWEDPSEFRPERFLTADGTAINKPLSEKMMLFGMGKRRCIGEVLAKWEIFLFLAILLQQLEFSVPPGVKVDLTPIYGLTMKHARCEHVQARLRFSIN

Row | SMILES | activity, negative = inhibition | AC50
1 | O=C(Nc1cccc2cccnc12)[C@@H]1[C@@H](C(=O)O)[C@H]2CC[C@@H]1O2 | -11% [at 11.4 µM] (inactive) | 
2 | CCOc1cc(CNc2ccc(OC)cc2)cc(Br)c1OCC(=O)NC(C)(C)C |  | 11200 nM (active)
3 | CCOc1ccc(C(=O)O)cc1OC | -16.3% (inactive) | 
4 | CC(=O)c1cc2c(cc1NC(=O)c1c(-c3ccccc3)noc1C)OCO2 |  | 2240 nM (active)
5 | CCn1c(SCC(=O)Nc2sc3c(c2C(N)=O)CCC(C)C3)nnc1-c1ccco1 (configuration not stated) |  | 12600 nM (active)
6 | CN(C)C(=O)c1ccc(-c2nc(NCc3cccs3)c3ccccc3n2)cc1 |  | 12600 nM (active)
7 | C[C@H](N)C1CCC(C(=O)Nc2ccncc2)CC1 (some centres not stated) | 0.656% (inactive) | 
8 | Cc1ccc(S(=O)(=O)n2c3ccccc3c3nnc(C(=O)c4ccccc4)nc32)cc1 | -2.9% [at 11.4 µM] (inactive) | 
9 | COc1cccc2c1C(=O)c1c(O)c3c(c(O)c1C2=O)C[C@@](O)(C(=O)CO)C[C@H]3O[C@H]1C[C@@H](N)[C@H](O)[C@@H](C)O1.[W] | -11.9% [at 11.4 µM] (inactive) | 
10 | Clc1cccc(N/N=C/c2ccc(N3CCOCC3)cc2)c1 |  | 2510 nM (active)
11 | Cc1ccc(NC(=O)NNC(=O)Cn2nc(-c3ccccc3)c(-c3ccccc3)c(C#N)c2=O)cc1 | -11.7% (inactive) | 
12 | CN(C)c1ccc(-c2nc(NCCc3cnc[nH]3)c3ccccc3n2)cc1 |  | 631 nM (active)
13 | COc1ccc(CCN(C)CCc2ccc(OC)c(OC)c2)cc1OC | -18.9% (inactive) | 
14 | Cc1nc2cnc(N3CCNCC3)nc2n(Cc2ccc(F)cc2)c1=O |  | 12600 nM (active)
15 | CC1CCCCN1c1nc(-c2ccncc2)nc2ccccc12 (configuration not stated) |  | 355 nM (active)
16 | CN(C)C(=O)CN(c1ccc2c(c1)OCO2)S(C)(=O)=O | -14.4% (inactive) | 
17 | CN(C)CCCNC(=O)c1cc2c3ccccc3n(C)c2s1 |  | 14100 nM (active)
18 | O=C(c1csnn1)N1CCC2(CC1)CN(c1ccccc1)C2 | -11.9% (inactive) | 
19 | CCC#CCOCC(=O)Nc1ccccc1 |  | 25100 nM (active)
20 | COc1cccc(-c2nc(NCc3cnc(C)cn3)c3ccccc3n2)c1 |  | 398 nM (active)
21 | c1ccc(Nc2nc(-c3ccoc3)nc3ccccc23)cc1 |  | 200 nM (active)

Row | SMILES | activity, negative = inhibition | AC50
22 | CC(=O)NC1=NC(=O)C(C)S1 (configuration not stated) | 1.33% (inactive) | 
23 | Cc1ccc(S(=O)(=O)N(C)CC(=O)O/N=C(\N)c2ccccn2)cc1 | -5.85% (inactive) | 
24 | CCOC(=O)N1CCN(C(=O)CSCc2ccc(Cl)cc2)CC1 |  | 6310 nM (active)
25 | N[C@H](CCC(=O)NCS(=O)(=O)O)C(=O)O | -1.79% (inactive) | 
26 | COC(=O)c1c(-c2ccccc2)csc1NC(=O)CSc1ncnc2sc(C)c(C)c12 | -28.3% (inactive) | 
27 | Cc1nc2ccc3nc(NC(=O)c4ccc(S(=O)(=O)N5CCOCC5)cc4)sc3c2s1 | -11.7% (inactive) | 
28 | Cn1c(SCC(=O)N/N=C/C=C\c2ccco2)nc2ccccc21 |  | 2000 nM (active)
29 | Cc1cccc(NC(=O)c2cc(N3C(=O)CCC3=O)ccc2Cl)n1 | -29.7% (inactive) | 
30 | CCOC(=O)Cn1nnc2c(sc3nc4c(c(-c5ccc(Cl)cc5)c32)CCC4)c1=O |  | 3160 nM (active)
31 | COc1ccc(/C(O)=C(\C#N)c2nc3ccccc3n2C)cc1OC |  | 5010 nM (active)
32 | C[C@H](O/N=C1/[C@H]2O[C@@H]2[C@@H](O)[C@H]2[C@H]1CCn1c(=O)n(-c3ccccc3)c(=O)n12)c1cn([C@H]2COC[C@H]2O)nn1 | 4.91% [at 11.4 µM] (inactive) | 
33 | Cc1cccc(NC(=S)N2CCC(N(C)CC3CCCO3)CC2)c1C (configuration not stated) | 3.1% (inactive) | 
34 | CCOC(=O)c1[nH]c2cc(OC)c(OC)cc2c1NC(=O)c1nonc1C |  | 1000 nM (active)
35 | O=c1c2ccc([N+](=O)[O-])c3cccc(c32)c2nc3ccccc3n12 |  | 3550 nM (active)
36 | Cc1cc(C2(c3cc(C)c(O)c(C(=O)O)c3)OS(=O)(=O)c3ccccc32)cc(C(=O)O)c1O | -9.3% [at 11.4 µM] (inactive) | 
37 | O=C(O)/C(=C/c1c(C(=O)O)[nH]c2cc(Cl)cc(Cl)c12)c1ccccc1 |  | 12600 nM (active)
38 | CN1CCN(C2CC(=O)N(Cc3ccc(N4CCCC4=O)cc3)C2=O)CC1 (configuration not stated) | 8.84% (inactive) | 
39 | Oc1cc2c(c(Cl)c1O)CCNC[C@H]2c1ccccc1 | -20.5% (inactive) | 
40 | CN(C)C(=O)c1ccc(-c2nccc(NCc3cccs3)n2)cc1 |  | 15800 nM (active)
41 | Cc1ccc2nc(/C(C#N)=C\c3ccc(OC(=O)c4cccs4)cc3)[nH]c2c1 |  | 2510 nM (active)
42 | COc1cc(C)cc(OC)c1/C=C\C(=O)O | -6.92% [at 11.4 µM] (inactive) | 

Row | SMILES | activity, negative = inhibition | AC50
43 | C[C@@H](COc1ccc(/C=C\c2ccccc2)cc1)[N+](C)(C)C | -18.1% (inactive) | 
44 | CN1CCN(C(=O)c2ccc3c(=O)n4c(nc3c2)CCCCC4)CC1 | -16.5% (inactive) | 
45 | N#Cc1ccc(C2=NC(C(F)(F)F)(C(F)(F)F)c3c(n(Cc4ccco4)c(=O)[nH]c3=O)N2)cc1 |  | inactive
46 | CCOc1ccc2nc(NC(=O)c3ccc(S(=O)(=O)N4CCOCC4)cc3)sc2c1 | -13.6% (inactive) | 
47 | O=C(c1cc(C(F)(F)F)cc(C(F)(F)F)c1)N1CCC2(CC1)CN(c1ccncc1)C2 | 3.89% (inactive) | 
48 | CCO[C@H](c1cc(OC)cc([N+](=O)[O-])c1OC)[C@H](C)/C=C\CC(=O)OC | 1.93% [at 11.4 µM] (inactive) | 
49 | O=C(Nc1ccc([N+](=O)[O-])cc1Cl)c1cc(Cl)ccc1O |  | 1260 nM (active)
50 | Cc1cccc(Nc2ccncc2S(=O)(=O)NC(=O)NC(C)C)c1 | -15.6% [at 25.6 µM] (inactive) | 
51 | CCOC(=O)NNC1CC(=O)N(c2ccc(OC)cc2)C1=O (configuration not stated) | -9.03% (inactive) | 
52 | O=C(NCc1ccccc1Cl)C1CCN(S(=O)(=O)N2CCC3(CC2)OCCO3)CC1 | -0.431% (inactive) | 
53 | Cc1ccc(CCN2CC(C(=O)NCCN3CCOCC3)CC2=O)cc1 (configuration not stated) | -19.1% (inactive) | 
54 | N#CCCn1c(=O)cnc2cnc(OCc3ccccc3)nc21 |  | 12600 nM (active)
55 | O=C(O)CNC(=O)[C@@H](CS)Cc1ccccc1 | -8.2% (inactive) | 
56 | CCNc1ncc2ncc(=O)n(CCc3ccccc3)c2n1 |  | 1000 nM (active)
57 | CCOC(=O)c1cccc(C(=O)OCC)n1 |  | 12600 nM (active)
58 | COc1ccc2[nH]cc(CCNc3ccnc(-c4cccc(NS(C)(=O)=O)c4)n3)c2c1 |  | 1580 nM (active)
59 | CCN(CC)[C@@H](C)CN1c2ccccc2Sc2ccccc21 |  | 501 nM (active)
60 | COc1ccccc1-c1nc(NCc2ccccc2)c2ccccc2n1 |  | 398 nM (active)
61 | Cc1ccccc1C(=O)Oc1ccc(Br)cc1C(=S)N1CCCC1 | -24.8% (inactive) | 
62 | COC(=O)c1cn(NC(=O)c2ccc(F)cc2)c(=O)c2ccccc12 | -20.8% (inactive) | 
